Out of some 310,000 compounds screened, about 14,000 (4.5%) showed an effect of 50% or more. Effects have a minus sign here. The sample holds strong results, similar compounds and a random draw of the others, so the mix is not that of the screen.
Molecular target: human ether-à-go-go-related gene (hERG) potassium channel (human, UniProt Q12809)
Test: primary screen, population patch clamp on CHO cells stably expressing hERG; higher = less effect of the substance
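Further: peak tail current of the secondary pulse compared with the same well before compound.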

human ether-à-go-go-related gene (hERG) potassium channel, sequence (Q12809 whole entry, looked up): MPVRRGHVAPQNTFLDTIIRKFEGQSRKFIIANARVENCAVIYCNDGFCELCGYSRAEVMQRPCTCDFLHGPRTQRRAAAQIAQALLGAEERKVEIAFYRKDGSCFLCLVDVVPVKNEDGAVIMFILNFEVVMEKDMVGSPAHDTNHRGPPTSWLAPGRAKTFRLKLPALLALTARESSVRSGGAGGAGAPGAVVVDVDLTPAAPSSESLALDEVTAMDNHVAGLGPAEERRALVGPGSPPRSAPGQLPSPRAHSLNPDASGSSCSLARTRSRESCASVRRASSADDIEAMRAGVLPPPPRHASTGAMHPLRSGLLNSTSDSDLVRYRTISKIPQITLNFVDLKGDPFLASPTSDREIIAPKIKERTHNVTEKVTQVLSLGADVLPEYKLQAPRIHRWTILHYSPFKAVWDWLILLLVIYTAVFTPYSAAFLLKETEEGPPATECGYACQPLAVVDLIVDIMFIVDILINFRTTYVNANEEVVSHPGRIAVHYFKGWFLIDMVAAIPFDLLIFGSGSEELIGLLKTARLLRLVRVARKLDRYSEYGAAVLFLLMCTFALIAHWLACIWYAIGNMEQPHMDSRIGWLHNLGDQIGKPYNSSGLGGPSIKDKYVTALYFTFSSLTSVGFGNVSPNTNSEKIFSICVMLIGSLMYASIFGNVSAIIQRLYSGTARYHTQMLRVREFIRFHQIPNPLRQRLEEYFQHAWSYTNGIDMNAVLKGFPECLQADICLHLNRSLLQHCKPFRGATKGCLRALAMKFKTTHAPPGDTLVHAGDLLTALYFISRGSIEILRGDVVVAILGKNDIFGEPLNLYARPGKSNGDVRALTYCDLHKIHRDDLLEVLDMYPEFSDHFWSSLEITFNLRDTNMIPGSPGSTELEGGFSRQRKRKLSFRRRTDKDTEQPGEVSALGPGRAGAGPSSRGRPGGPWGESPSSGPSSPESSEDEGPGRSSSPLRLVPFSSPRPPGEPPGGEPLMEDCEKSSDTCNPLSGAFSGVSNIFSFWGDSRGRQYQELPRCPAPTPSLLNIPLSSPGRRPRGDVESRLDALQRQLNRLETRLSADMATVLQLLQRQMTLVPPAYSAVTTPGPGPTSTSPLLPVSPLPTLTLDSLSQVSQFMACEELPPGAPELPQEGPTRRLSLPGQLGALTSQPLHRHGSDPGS

SMILES	hERG current change (%, negative = inhibition) at 10uM [%]
CCOC(=O)N1CCN(C(=O)c2ccc(SC)cc2OC)CC1	-2.46
CC1CCN(CCc2nc3cc(NC(=O)NC4CCCCC4)ccc3n2C)CC1	-15.1
CCN(CC)CCOC(=O)C(O)(c1ccccc1)c1ccccc1.Cl	-42.1
Cc1ccc(S(=O)(=O)N2CCC(C(=O)OCc3ccc([N+](=O)[O-])cc3)CC2)cc1	-69.8
Cn1c(=O)oc2cc(S(=O)(=O)NC3CCN(Cc4ccccc4)CC3)ccc21	-36.4
COc1ccc(NC(=O)CSc2nnc(-c3ccccc3)n2Cc2ccco2)c(OC)c1	-26.4
Cc1ccc(NC(=O)CSc2nnc(-c3ccccn3)n2C)cc1	-28.1
O=C(NCc1ccc2c(c1)OCO2)C1CC(=O)N(c2ccc(F)cc2)C1 (centres unmarked)	-29.9
Cc1cc(C(=O)N2CCOCC2)ccc1[N+](=O)[O-]	9.19
O=C(CN1CCN(S(=O)(=O)c2ccc(F)cc2)CC1)Nc1ccc(Cl)c(C(F)(F)F)c1	9.48
CN1C(C(=O)NCC2CC2)CC2Cn3c(nc4ccccc43)C21 (centres unmarked)	15.5
CCOC(=O)c1c(NC(=O)CSc2nc3ccc(C)cc3[nH]2)sc2c1CC(C)(C)NC2(C)C	-44.3
COc1ccc(-c2ccc(=O)n(Cc3ccccc3)n2)cc1	-5.74
C/C(=N\NC(=O)c1nc2ccccn2c1C)c1ccco1	-1.34
CCOC(=O)c1ccc(NC(=O)N2C3CCCC2CC(NC(C)=O)C3)cc1 (centres unmarked)	-11.6
O=C(NCC(c1ccco1)N1CCc2ccccc21)c1ccccc1 (centres unmarked)	-3.78
COc1ccc(CN(C)C(=O)c2ccc3c(=O)n4c(nc3c2)CCC4)cc1	13.7
CCCn1c(-c2cc(OC)c(OC)c(OC)c2)nc2nc3ccccc3nc21	-37.5
COC(=O)c1cc(Br)c(=O)n(-c2ccc(F)cc2)c1	-63.9
COc1ccc(OC)c(S(=O)(=O)N(C)CC(=O)N2CCc3ccccc3C2)c1	-35.1
CCCCCn1c(=O)c(F)cn(Cc2ccc(OC)c([N+](=O)[O-])c2)c1=O	-56.6
Cc1nc2c([nH]1)C1(CCN(Cc3ccccc3)CC1)C(C#N)=C(N)O2.Cl	-52.5
Cc1cccc(CN2CCN(Cc3ccc4nonc4c3)CC2CCO)n1 (centres unmarked)	-35.6

Source: publication PMC4336329 (PLoS ONE, 2015)
